According to PubChem BioAssay AID720597 (Broad Institute, 2013):
Measured potencies and affinities stand elsewhere.

Target: NAD-dependent protein deacylase sirtuin-5, mitochondrial (Homo sapiens) (UniProt Q9NXA8)
Assay: SIRT5 deacylase inhibitors, dose response, biochemical, fluorescence imaging, cherry-pick, set 6 (AID 720597);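 further: lower AMC signal can also come from blocking the trypsin step; 0% = median of neutral control wells and -100% = median of positive control wells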
Conditions: Purified SirT5, succinyl-peptide-AMC/trypsin fluorescence; series mostly up to 15 µM; activity change, negative = inhibition: at the top concentration;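 active means fitted half-maximal dose no more than twice the top valid tested dose, for compounds that lower signal; inconclusive means fit invalid, or curve flat with activity between -70 and -30; inactive means potency past limit, curve flat within ±30, or signal increasing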

Sequence of NAD-dependent protein deacylase sirtuin-5, mitochondrial (Homo sapiens) (Q9NXA8 whole entry, looked up): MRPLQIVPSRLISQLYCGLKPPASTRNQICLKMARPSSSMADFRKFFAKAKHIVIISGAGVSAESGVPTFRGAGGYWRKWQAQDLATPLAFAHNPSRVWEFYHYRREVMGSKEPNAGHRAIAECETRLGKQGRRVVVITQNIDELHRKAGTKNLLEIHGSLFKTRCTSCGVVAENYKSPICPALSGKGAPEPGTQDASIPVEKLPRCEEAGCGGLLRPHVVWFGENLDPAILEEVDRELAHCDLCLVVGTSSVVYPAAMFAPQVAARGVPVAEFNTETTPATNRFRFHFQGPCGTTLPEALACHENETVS

Activity change, negative = inhibition, inactive:
C[C@@H]1CCCCO[C@@H](CN(C)Cc2ccc(C(F)(F)F)cc2)[C@H](C)CN([C@@H](C)CO)C(=O)c2cc(NS(=O)(=O)c3ccc(F)cc3)ccc2O1 -8.51%
C[C@H]1CN([C@@H](C)CO)C(=O)c2cccc(NC(=O)CCCCCC(=O)Nc3ccccc3N)c2O[C@@H]1CN(C)Cc1ccc(Oc2ccccc2)cc1 -22.4%
CCC(=O)N1[C@H](CO)[C@H](c2ccc(-c3ccccc3)cc2)[C@H]1CN(CC)C(C)=O 2.76%
C[C@H](CO)N1C[C@H](C)[C@@H](CN(C)Cc2ccc(C(F)(F)F)cc2)Oc2ccc(NS(=O)(=O)c3ccc(F)cc3)cc2CC1=O -8.64%
O=S(=O)(c1cccs1)N1CCCCN2[C@H](CO)[C@H](c3ccc(C4=CCCCC4)cc3)[C@H]2C1 -13.2%
COCCNC(=O)c1cc2c(c(-c3cccc(-c4cccc(F)c4)c3)n1)[C@H](CCO)N([S@@](=O)C(C)(C)C)C2 -5.5%
CCCC#Cc1ccc2c(c1)O[C@H](CN(C)Cc1ccccc1)[C@@H](C)CN([C@H](C)CO)S2(=O)=O -1.29%
Cc1ccc(S(=O)(=O)N(C)C[C@H]2Oc3ccc(NC(=O)Nc4cccc5ccccc45)cc3CC(=O)N([C@@H](C)CO)C[C@H]2C)cc1 -29.6%
C[C@H](CO)N1C[C@H](C)[C@H](CN(C)Cc2ccc(C(F)(F)F)cc2)Oc2ccc(NS(C)(=O)=O)cc2C1=O 17%
C[C@@H]1CN([C@H](C)CO)C(=O)c2cccc(NC(=O)c3ccncc3)c2O[C@@H]1CN(C)S(C)(=O)=O -27.8%
C[C@@H]1CN([C@H](C)CO)C(=O)c2cc(N(C)C)ccc2O[C@H]1CN(C)C(=O)Nc1ccc(F)cc1 -7.29%
CNC[C@H]1Oc2ccc(NC(=O)Nc3ccc(F)cc3)cc2CC(=O)N([C@@H](C)CO)C[C@@H]1C 19.6%
Cc1noc(C)c1NC(=O)Nc1cccc2c1O[C@H](CN(C)Cc1ccc(Oc3ccccc3)cc1)[C@@H](C)CN([C@H](C)CO)C2=O 4.82%
C[C@@H]1CCCCO[C@H](CN(C)S(=O)(=O)c2ccc(Cl)cc2)[C@H](C)CN([C@@H](C)CO)C(=O)c2cc(N(C)C)ccc2O1 -28.7%
CS(=O)(=O)N1[C@@H](CO)[C@@H](c2ccccc2)C12CN(C(=O)c1ccccc1F)C2 -6.8%
CO[C@H]1CN(C)C(=O)c2cc(NS(=O)(=O)c3ccc(Oc4ccccc4)cc3)ccc2OC[C@H](C)NC[C@H]1C -15.4%
COc1ccc(NC(=O)N(C)C[C@H]2Oc3ccc(NS(=O)(=O)c4ccc(F)cc4)cc3C(=O)N([C@@H](C)CO)C[C@@H]2C)cc1 30.1%
COc1ccc(S(=O)(=O)N(C)C[C@@H]2Oc3c(NS(C)(=O)=O)cccc3C(=O)N([C@@H](C)CO)C[C@H]2C)cc1 1.21% [at 12 µM]
O=C(NCC[C@@H]1CC[C@@H](NS(=O)(=O)c2cccc(F)c2)[C@@H](CO)O1)C1CCOCC1 23.3%
CC(C)c1cn(CC[C@H]2CC[C@H](NS(=O)(=O)c3ccc(F)cc3)[C@@H](CO)O2)nn1 10.1%
Cc1ccc(-c2ccc3c(c2)O[C@@H](CN(C)Cc2ccccn2)[C@H](C)CN([C@@H](C)CO)S3(=O)=O)cc1 -10.8%
CN(C)C(=O)c1cccc(-c2ccc([C@@H]3[C@@H](CO)N4CCCCN(S(C)(=O)=O)C[C@H]34)cc2)c1 -17.2%
C[C@@H]1CN([C@H](C)CO)C(=O)Cc2cc(NC(=O)Nc3ccc(F)cc3)ccc2O[C@H]1CN(C)C -18.6%
C[C@@H]1CN([C@@H](C)CO)C(=O)c2c(c3ccccc3n2C)-c2ccccc2CO[C@@H]1CN(C)Cc1cccc(O)c1 27.1%
Cc1ccc(S(=O)(=O)Nc2ccc3c(c2)CC(=O)N([C@@H](C)CO)C[C@@H](C)[C@H](CN(C)Cc2ccc(Oc4ccccc4)cc2)O3)cc1 -17%
COc1ccc(S(=O)(=O)N2CCCCN3[C@H](CO)[C@@H](c4ccc(C#CC5CC5)cc4)[C@@H]3C2)cc1 -31%
COc1ccc(S(=O)(=O)N(C)C[C@@H]2OCCCC[C@H](C)Oc3ccc(NS(=O)(=O)c4ccc(C)cc4)cc3C(=O)N([C@H](C)CO)C[C@@H]2C)cc1 -0.742%
CC(C)CC#Cc1ccc2c(c1)O[C@@H](CN(C)S(=O)(=O)c1cccc(F)c1)[C@@H](C)CN([C@@H](C)CO)S2(=O)=O -21.2%
COc1cccc(S(=O)(=O)N(C)C[C@H]2Oc3cc(C4=CCCCC4)ccc3S(=O)(=O)N([C@@H](C)CO)C[C@@H]2C)c1 21.9%
C[C@@H]1CN([C@H](C)CO)C(=O)c2cc(C#CC(C)(C)O)cnc2O[C@H]1CN(C)C(=O)CC1CC1 26.7%
O=C(NCC[C@@H]1CC[C@@H](NC(=O)C2CC2)[C@@H](CO)O1)c1cc(Cl)cc(Cl)c1 -6.23%
C[C@H](CO)N1C[C@H](C)[C@H](CN(C)Cc2ccc(Oc3ccccc3)cc2)Oc2ccc(NC(=O)CCCCCC(=O)Nc3ccccc3N)cc2CC1=O -15.1%
CN(C)Cc1cn(CC[C@H]2CC[C@H](NS(=O)(=O)c3ccccc3)[C@H](CO)O2)nn1 0.244%
C[C@H]1CN([C@@H](C)CO)S(=O)(=O)c2ccc(-c3cncnc3)cc2O[C@H]1CN(C)Cc1ccc(Oc2ccccc2)cc1 -0.447%
C[C@H](CO)N1C[C@H](C)[C@H](CN(C)S(=O)(=O)c2ccc(Cl)cc2)OCCCC[C@H](C)Oc2ccc(NC(=O)Nc3ccc4c(c3)OCO4)cc2C1=O -12.6%
CC(C)NC(=O)N1[C@H](CN(C)C(=O)c2ccccc2)[C@@H](c2ccccc2)[C@@H]1CO -19.9%
C[C@H](CO)N1C[C@H](C)[C@@H](CN(C)Cc2ccc(Cl)c(Cl)c2)Oc2ccc(NS(=O)(=O)c3ccc(Cl)cc3)cc2CC1=O 38.2%
COCC(=O)N1C[C@@H](C)[C@@H](OC)CN(C)C(=O)c2ccc(NC(=O)c3cc(C)on3)cc2OC[C@@H]1C -17%
C[C@@H]1CN([C@H](C)CO)C(=O)CCCn2cc(nn2)CO[C@H]1CN(C)S(=O)(=O)c1ccc(F)cc1 -5.68%
